Source: PubChem BioAssay (NCATS)
Results filed as inconclusive are left out. Active and inactive are the calls of the source. The call rests on the fitted dose curve; in most records, active means well fitted curve in the direction sought with a large enough effect; inconclusive means small, poorly fitted or top-dose-only effect, or another doubt; inactive means no such curve, though single readings can be large; an effect the other way counts as inactive or inconclusive.

What was measured:
NIH3T3 = assay: qHTS assay to identify novel small-molecules to repurpose for Merkel cell carcinoma treatment (AID 1296009); details: MCC and control cell lines, CellTiter-Glo viability, 72 h; at 44.8 µM (top of the series) unless noted; further: nearly all actives have a fitted effect of over 60% in size
Outline: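 Luminescence from CellTiter-Glo, read 10 min after addition at room temperature, reported viability following a 72 hr, 37 degree celsius treatment with NPC or MIPE compounds in titration; values normalized to plate controls.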

C33A = assay: Primary qHTS to identify gynecologic anti-cancer compounds using libraries of approved drugs and bioactive compounds (AID 1345084); details: Gynecologic cancer cell panel viability, ATPlite luminescence, 48 h; series mostly up to 57.5 µM; further: nearly all actives have a fitted effect of over 55% in size; further: potency means the concentration at half of the fitted maximal effect; on activity change, negative = cytotoxicity: on the % scale 0 is the no-effect control and ±100 the full control effect
Outline: (§1)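 Five-concentration response, 48 h; readout is ATP-driven luciferase luminescence.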

CAOV3 = assay: as above; details: Gynecologic cancer cell panel viability, ATPlite luminescence, 48 h; series mostly up to 57.5 µM
Outline: as §1

CASKI = assay: as above; details: Gynecologic cancer cell panel viability, ATPlite luminescence, 48 h; series mostly up to 57.5 µM
Outline: as §1

Es-2 = assay: as above; details: Gynecologic cancer cell panel viability, ATPlite luminescence, 48 h; series mostly up to 57.5 µM
Outline: as §1

HeLa = assay: as above; details: Gynecologic cancer cell panel viability, ATPlite luminescence, 48 h; series mostly up to 57.5 µM
Outline: as §1

Hek293T = assay: as above; details: Gynecologic cancer cell panel viability, ATPlite luminescence, 48 h, control line for the selectivity index; series mostly up to 57.5 µM
Outline: as §1

JEG-3 = assay: as above; details: Gynecologic cancer cell panel viability, ATPlite luminescence, 48 h; series mostly up to 57.5 µM
Outline: as §1

OV90 = assay: as above; details: Gynecologic cancer cell panel viability, ATPlite luminescence, 48 h; series mostly up to 57.5 µM
Outline: as §1

PA-1 = assay: as above; details: Gynecologic cancer cell panel viability, ATPlite luminescence, 48 h; series mostly up to 57.5 µM
Outline: as §1

SKOV3 = assay: as above; details: Gynecologic cancer cell panel viability, ATPlite luminescence, 48 h; series mostly up to 57.5 µM
Outline: as §1

Tov-21-G = assay: as above; details: Gynecologic cancer cell panel viability, ATPlite luminescence, 48 h; series mostly up to 57.5 µM
Outline: as §1

Tov112D = assay: as above; details: Gynecologic cancer cell panel viability, ATPlite luminescence, 48 h; series mostly up to 57.5 µM
Outline: as §1

C=C1C[C@@]2(O)O[C@@]3(C[C@H]2C(C)C)[C@@H](C)CC[C@@H]13
inactive: outcome (NIH3T3) | Potency (C33A) | Potency (CAOV3) | outcome (CASKI) | Potency (Es-2) | Potency (HeLa) | Potency (Hek293T) | Potency (JEG-3) | Potency (OV90) | Potency (PA-1) | Potency (SKOV3) | Potency (Tov-21-G) | Potency (Tov112D)

COc1cc(Nc2nc3ccccc3nc2NS(=O)(=O)c2cccc(NC(=O)c3ccc(C)c(OC)c3)c2)cc(OC)c1
inactive: outcome (NIH3T3) | Potency (C33A) | Potency (CAOV3) | outcome (CASKI) | Potency (Es-2) | Potency (HeLa) | Potency (Hek293T) | Potency (JEG-3) | Potency (OV90) | Potency (PA-1) | Potency (SKOV3) | Potency (Tov-21-G) | Potency (Tov112D)

CC(=O)/C=C/C1C(C)CC(O[C@@H]2O[C@H](CO)[C@@H](O)[C@H](O)[C@H]2O)CC1(C)C (stereo partly specified)
inactive: outcome (NIH3T3) | Potency (C33A) | Potency (CAOV3) | outcome (CASKI) | Potency (Es-2) | Potency (HeLa) | Potency (Hek293T) | Potency (JEG-3) | Potency (OV90) | Potency (PA-1) | Potency (SKOV3) | Potency (Tov-21-G) | Potency (Tov112D)

CNC(C)C(=O)NC(C(=O)N1CCCC1C(=O)Nc1cccc2ncccc12)C(C)C (stereo unspecified)
inactive: outcome (NIH3T3) | Potency (C33A) | outcome (CASKI) | Potency (Es-2) | Potency (HeLa) | Potency (Hek293T) | Potency (JEG-3) | Potency (OV90) | Potency (PA-1) | Potency (Tov112D)
active: Potency (CAOV3) 10 µM | Potency (SKOV3) 7.94 µM

C[C@@H]1O[C@@H](O[C@H]2[C@H](Oc3cc(O)c(C(=O)CCc4ccc(O)cc4)c(O)c3)O[C@H](CO)[C@@H](O)[C@@H]2O)[C@H](O)[C@H](O)[C@H]1O
inactive: outcome (NIH3T3) | Potency (C33A) | Potency (CAOV3) | outcome (CASKI) | Potency (Es-2) | Potency (HeLa) | Potency (Hek293T) | Potency (JEG-3) | Potency (OV90) | Potency (PA-1) | Potency (SKOV3) | Potency (Tov-21-G) | Potency (Tov112D)

CC[C@H]1OC(=O)[C@H](C)C(=O)[C@H](C)[C@@H](OC2O[C@H](C)C[C@H](N(C)C)[C@H]2O)[C@@H](C)C[C@@H](C)C(=O)/C=C/[C@]1(C)O (stereo partly specified)
inactive: outcome (NIH3T3) inactive [at 17.4 µM] | Potency (C33A) | Potency (CAOV3) | outcome (CASKI) | Potency (Es-2) | Potency (HeLa) | Potency (Hek293T) | Potency (JEG-3) | Potency (OV90) | Potency (PA-1) | Potency (SKOV3) | Potency (Tov-21-G) | Potency (Tov112D)

C=C1CC[C@]2(C(=O)O[C@@H]3O[C@H](CO)[C@@H](O)[C@H](O)[C@H]3O)CC[C@]3(C)C(=CCC4[C@@]5(C)C[C@H](O)[C@@H](O[C@@H]6O[C@H](C(=O)O)[C@@H](O)[C@H](O)[C@H]6O)[C@](C)(C=O)C5CC[C@]43C)C2C1 (stereo partly specified)
inactive: outcome (NIH3T3) inactive [at 9.27 µM] | activity change, negative = cytotoxicity (C33A) 1.71% [at 11.6 µM] | activity change, negative = cytotoxicity (CAOV3) -2.86% [at 11.6 µM] | activity change, negative = cytotoxicity (CASKI) -3.95% [at 11.6 µM] | activity change, negative = cytotoxicity (Es-2) 1.14% [at 11.6 µM] | activity change, negative = cytotoxicity (HeLa) 4.56% [at 11.6 µM] | activity change, negative = cytotoxicity (Hek293T) 2.33% [at 11.6 µM] | activity change, negative = cytotoxicity (JEG-3) -0.564% [at 11.6 µM] | activity change, negative = cytotoxicity (OV90) 2.48% [at 11.6 µM] | activity change, negative = cytotoxicity (PA-1) 8.86% [at 11.6 µM] | activity change, negative = cytotoxicity (SKOV3) -9% [at 11.6 µM] | activity change, negative = cytotoxicity (Tov-21-G) 6.07% [at 11.6 µM] | activity change, negative = cytotoxicity (Tov112D) 5.76% [at 11.6 µM]

C=C1CC/C=C(/C(=O)O)CCC2C1CC2(C)C (stereo unspecified)
inactive: outcome (NIH3T3) | Potency (C33A) | Potency (CAOV3) | outcome (CASKI) | Potency (Es-2) | Potency (HeLa) | Potency (Hek293T) | Potency (JEG-3) | Potency (OV90) | Potency (PA-1) | Potency (SKOV3) | Potency (Tov-21-G) | Potency (Tov112D)

CC(=O)OC[C@]12[C@@H](OC(=O)c3ccoc3)C[C@@H]3[C@@H](OC(C)=O)[C@]1(OC3(C)C)[C@@](C)(O)C[C@H](OC(=O)c1ccoc1)[C@@H]2OC(=O)c1ccoc1
inactive: outcome (NIH3T3) inactive [at 17.4 µM] | Potency (C33A) | Potency (CAOV3) | outcome (CASKI) | Potency (Es-2) | Potency (HeLa) | Potency (Hek293T) | Potency (JEG-3) | Potency (OV90) | Potency (PA-1) | Potency (SKOV3) | Potency (Tov-21-G) | Potency (Tov112D)

CC1=C(CO)C2(C)CCCC(C)(C)C2C(O)C1O (stereo unspecified)
inactive: outcome (NIH3T3) | Potency (C33A) | Potency (CAOV3) | outcome (CASKI) | Potency (Es-2) | Potency (HeLa) | Potency (Hek293T) | Potency (JEG-3) | Potency (OV90) | Potency (PA-1) | Potency (SKOV3) | Potency (Tov-21-G) | Potency (Tov112D)

CC1CCC2(NC1)OC1C(O)C3C4CCC5CC(O[C@@H]6O[C@H](CO)[C@@H](O)[C@H](O)[C@H]6O[C@@H]6O[C@@H](C)[C@H](O)[C@@H](O)[C@H]6O)CCC5(C)C4CCC3(C)C1C2C (stereo partly specified)
inactive: outcome (NIH3T3) inactive [at 17.4 µM] | Potency (C33A) | Potency (CAOV3) | outcome (CASKI) | Potency (Es-2) | Potency (HeLa) | Potency (Hek293T) | Potency (JEG-3) | Potency (OV90) | Potency (PA-1) | Potency (Tov-21-G) | Potency (Tov112D)

C/C=C/C=C/C=C/C(=O)O[C@@H]1C=C(CO)[C@](O)(CO)[C@@]2(C)CCCC(C)(C)[C@H]12
inactive: outcome (NIH3T3) | Potency (C33A) | Potency (CAOV3) | outcome (CASKI) | Potency (Es-2) | Potency (HeLa) | Potency (Hek293T) | Potency (JEG-3) | Potency (OV90) | Potency (PA-1) | Potency (Tov-21-G) | Potency (Tov112D)

CCCCS(=O)(=O)NC(Cc1ccc(OCCCCC2CCNCC2)cc1)C(=O)O (stereo unspecified)
inactive: outcome (NIH3T3) | Potency (C33A) | Potency (CAOV3) | outcome (CASKI) | Potency (Es-2) | Potency (HeLa) | Potency (Hek293T) | Potency (JEG-3) | Potency (OV90) | Potency (PA-1) | Potency (SKOV3) | Potency (Tov-21-G) | Potency (Tov112D)
